The record followed here is article PMC11006913.

Assay in all cases: PBM; 200 nM protein, PBS
Holding throughout (details): dsDNA, one strand shown

Assay [1] addresses HOXD13 (Homo sapiens, UniProt P35453 263-343, T313R).
In assay [2] the target is HOXD13 (Homo sapiens, UniProt P35453 263-343).
Assay [3] addresses HOXD13 (Homo sapiens, UniProt P35453 263-343, T313A).
A further assay deals with T1, SIX6 (Homo sapiens, UniProt O95475 114-200, T165A).
T1 sequence: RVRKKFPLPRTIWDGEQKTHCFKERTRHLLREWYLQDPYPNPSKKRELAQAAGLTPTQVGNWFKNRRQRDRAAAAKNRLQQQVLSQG

The next assay concerns the target T2, NKX2-6 (Homo sapiens, UniProt A6NCS4 118-204).
T2 sequence: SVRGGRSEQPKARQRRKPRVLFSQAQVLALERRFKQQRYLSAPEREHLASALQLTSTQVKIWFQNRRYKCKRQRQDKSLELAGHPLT

The next assay has as its target HOXC9 (Homo sapiens, UniProt P31274 178-260, R222W).

Sequence of HOXD13 (Homo sapiens, UniProt P35453 263-343, T313R) (P35453 263-343 T313R): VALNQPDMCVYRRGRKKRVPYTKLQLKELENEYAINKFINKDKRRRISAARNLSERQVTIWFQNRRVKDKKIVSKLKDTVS
Sequence of HOXD13 (Homo sapiens, UniProt P35453 263-343) (P35453 263-343): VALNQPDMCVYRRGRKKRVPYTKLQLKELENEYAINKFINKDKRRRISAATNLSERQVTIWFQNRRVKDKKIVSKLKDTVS
Sequence of HOXC9 (P31274 178-260 R222W): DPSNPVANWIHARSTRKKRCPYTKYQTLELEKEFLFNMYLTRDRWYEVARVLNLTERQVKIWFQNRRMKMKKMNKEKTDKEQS
Sequence of HOXD13 (Homo sapiens, UniProt P35453 263-343, T313A) (P35453 263-343 T313A): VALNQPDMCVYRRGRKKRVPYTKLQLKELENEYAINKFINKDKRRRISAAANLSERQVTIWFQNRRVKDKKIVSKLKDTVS

Take CCGCCCTC: the binding signal was 9.56 upbm affinity estimate (log intensity, higher = more binding, comparable within an allelic series) in the assay with HOXD13 [1]; 9.65 upbm affinity estimate (log intensity, higher = more binding, comparable within an allelic series) with HOXD13 [2]; 9.66 upbm affinity estimate (log intensity, higher = more binding, comparable within an allelic series) with HOXD13 [3].

As to TCTCGTAA, the binding signal was 10.5 upbm affinity estimate (log intensity, higher = more binding, comparable within an allelic series) in the assay with HOXD13 [1]; 11.8 upbm affinity estimate (log intensity, higher = more binding, comparable within an allelic series) in the assay with HOXD13 [2]; 11.6 upbm affinity estimate (log intensity, higher = more binding, comparable within an allelic series) with HOXD13 [3].

TCGATCGA: the binding signal with HOXD13 [1] is 9.65 upbm affinity estimate (log intensity, higher = more binding, comparable within an allelic series); with HOXD13 [2], 9.44 upbm affinity estimate (log intensity, higher = more binding, comparable within an allelic series); with HOXD13 [3], 9.58 upbm affinity estimate (log intensity, higher = more binding, comparable within an allelic series).

Regarding GCTGCGCA, the binding signal in the assay with HOXD13 [1] was 9.55 upbm affinity estimate (log intensity, higher = more binding, comparable within an allelic series); in the assay with HOXD13 [2] it was 9.53 upbm affinity estimate (log intensity, higher = more binding, comparable within an allelic series); in the assay with HOXD13 [3], 9.77 upbm affinity estimate (log intensity, higher = more binding, comparable within an allelic series).

Consider CTGGCCCC, for which the binding signal is 9.44 upbm affinity estimate (log intensity, higher = more binding, comparable within an allelic series) in the assay with HOXD13 [1]; 9.38 upbm affinity estimate (log intensity, higher = more binding, comparable within an allelic series) with HOXD13 [2]; 9.45 upbm affinity estimate (log intensity, higher = more binding, comparable within an allelic series) with HOXD13 [3].

As for CAGTGGGG, the binding signal with HOXD13 [1] is 9.47 upbm affinity estimate (log intensity, higher = more binding, comparable within an allelic series); with HOXD13 [2], 9.55 upbm affinity estimate (log intensity, higher = more binding, comparable within an allelic series); in the assay with HOXD13 [3], 9.72 upbm affinity estimate (log intensity, higher = more binding, comparable within an allelic series).

On to AGCCGGCC, for which the binding signal in the assay with HOXD13 [1] was 9.49 upbm affinity estimate (log intensity, higher = more binding, comparable within an allelic series); with HOXD13 [2], 9.41 upbm affinity estimate (log intensity, higher = more binding, comparable within an allelic series); in the assay with HOXD13 [3] it was 9.49 upbm affinity estimate (log intensity, higher = more binding, comparable within an allelic series).

In the case of AATAAACC, the binding signal with HOXD13 [1] is 10.6 upbm affinity estimate (log intensity, higher = more binding, comparable within an allelic series); with HOXD13 [2], 11.8 upbm affinity estimate (log intensity, higher = more binding, comparable within an allelic series); with HOXD13 [3], 11.6 upbm affinity estimate (log intensity, higher = more binding, comparable within an allelic series).

Take CCTCCGCC: the binding signal with HOXD13 [1] was 9.44 upbm affinity estimate (log intensity, higher = more binding, comparable within an allelic series); with HOXD13 [2], 9.44 upbm affinity estimate (log intensity, higher = more binding, comparable within an allelic series); with HOXD13 [3], 9.54 upbm affinity estimate (log intensity, higher = more binding, comparable within an allelic series).

For CCTACCCC, the binding signal was 9.51 upbm affinity estimate (log intensity, higher = more binding, comparable within an allelic series) in the assay with HOXD13 [1]; 9.51 upbm affinity estimate (log intensity, higher = more binding, comparable within an allelic series) in the assay with HOXD13 [2]; 9.59 upbm affinity estimate (log intensity, higher = more binding, comparable within an allelic series) with HOXD13 [3].

For CGTGCCCC, the binding signal with HOXD13 [1] is 9.51 upbm affinity estimate (log intensity, higher = more binding, comparable within an allelic series); with HOXD13 [2], 9.62 upbm affinity estimate (log intensity, higher = more binding, comparable within an allelic series); with HOXD13 [3], 9.71 upbm affinity estimate (log intensity, higher = more binding, comparable within an allelic series).

Consider GGCCCGAA, for which the binding signal with HOXD13 [1] was 9.5 upbm affinity estimate (log intensity, higher = more binding, comparable within an allelic series); with HOXD13 [2] it was 9.42 upbm affinity estimate (log intensity, higher = more binding, comparable within an allelic series); with HOXD13 [3] it was 9.59 upbm affinity estimate (log intensity, higher = more binding, comparable within an allelic series).

Turning to CCTGAAGG, the binding signal is 9.53 upbm affinity estimate (log intensity, higher = more binding, comparable within an allelic series) in the assay with HOXD13 [1]; 9.53 upbm affinity estimate (log intensity, higher = more binding, comparable within an allelic series) with HOXD13 [2]; 9.6 upbm affinity estimate (log intensity, higher = more binding, comparable within an allelic series) with HOXD13 [3].

With CGCCGCCC, the binding signal with HOXD13 [1] is 9.48 upbm affinity estimate (log intensity, higher = more binding, comparable within an allelic series); in the assay with HOXD13 [2], 9.53 upbm affinity estimate (log intensity, higher = more binding, comparable within an allelic series); in the assay with HOXD13 [3], 9.6 upbm affinity estimate (log intensity, higher = more binding, comparable within an allelic series).

For CGCGATGC, the binding signal with HOXD13 [1] was 9.5 upbm affinity estimate (log intensity, higher = more binding, comparable within an allelic series); in the assay with HOXD13 [2], 9.5 upbm affinity estimate (log intensity, higher = more binding, comparable within an allelic series); in the assay with HOXD13 [3], 9.65 upbm affinity estimate (log intensity, higher = more binding, comparable within an allelic series).

In the case of CCGCGCTC, the binding signal in the assay with HOXD13 [1] is 9.52 upbm affinity estimate (log intensity, higher = more binding, comparable within an allelic series); in the assay with HOXD13 [2], 9.5 upbm affinity estimate (log intensity, higher = more binding, comparable within an allelic series); in the assay with HOXD13 [3], 9.47 upbm affinity estimate (log intensity, higher = more binding, comparable within an allelic series).

In the case of GTTTATGA, the binding signal in the assay with HOXD13 [1] is 10.9 upbm affinity estimate (log intensity, higher = more binding, comparable within an allelic series); with HOXD13 [2], 12 upbm affinity estimate (log intensity, higher = more binding, comparable within an allelic series); in the assay with HOXD13 [3], 11.8 upbm affinity estimate (log intensity, higher = more binding, comparable within an allelic series).

As to CTTGTAAA, the binding signal is 10.9 upbm affinity estimate (log intensity, higher = more binding, comparable within an allelic series) in the assay with HOXD13 [1]; 12.3 upbm affinity estimate (log intensity, higher = more binding, comparable within an allelic series) in the assay with HOXD13 [2]; 11.9 upbm affinity estimate (log intensity, higher = more binding, comparable within an allelic series) with HOXD13 [3].

Regarding CTAGTAAA, the binding signal is 10.8 upbm affinity estimate (log intensity, higher = more binding, comparable within an allelic series) with HOXD13 [1]; 11.9 upbm affinity estimate (log intensity, higher = more binding, comparable within an allelic series) with HOXD13 [2]; 11.8 upbm affinity estimate (log intensity, higher = more binding, comparable within an allelic series) with HOXD13 [3].

For CGCCCCCA, the binding signal with HOXD13 [1] is 9.33 upbm affinity estimate (log intensity, higher = more binding, comparable within an allelic series); with HOXD13 [2] it was 9.3 upbm affinity estimate (log intensity, higher = more binding, comparable within an allelic series); with HOXD13 [3], 9.5 upbm affinity estimate (log intensity, higher = more binding, comparable within an allelic series).

Turning to GGTGTCGA, in the assay with SIX6, the binding signal is 10.5 upbm affinity estimate (log intensity, higher = more binding, comparable within an allelic series).

Regarding AATTACGC, the binding signal in the assay with NKX2-6 is 11.3 upbm affinity estimate (log intensity, higher = more binding, comparable within an allelic series).

For AACACTCC, the binding signal in the assay with NKX2-6 was 11.3 upbm affinity estimate (log intensity, higher = more binding, comparable within an allelic series).

As for AGTGTCAC, in the assay with SIX6, the binding signal is 10.4 upbm affinity estimate (log intensity, higher = more binding, comparable within an allelic series).

Turning to TCTATAAA, the binding signal in the assay with HOXD13 [1] was 11 upbm affinity estimate (log intensity, higher = more binding, comparable within an allelic series); with HOXD13 [2] it was 12.2 upbm affinity estimate (log intensity, higher = more binding, comparable within an allelic series); in the assay with HOXD13 [3], 11.9 upbm affinity estimate (log intensity, higher = more binding, comparable within an allelic series); in the assay with HOXC9, 11 upbm affinity estimate (log intensity, higher = more binding, comparable within an allelic series).

As to CTATAAAG, the binding signal in the assay with HOXD13 [1] is 10.8 upbm affinity estimate (log intensity, higher = more binding, comparable within an allelic series); in the assay with HOXD13 [2], 11.9 upbm affinity estimate (log intensity, higher = more binding, comparable within an allelic series); with HOXD13 [3], 11.6 upbm affinity estimate (log intensity, higher = more binding, comparable within an allelic series).

Regarding GTGTCAAA, in the assay with SIX6, the binding signal is 10.3 upbm affinity estimate (log intensity, higher = more binding, comparable within an allelic series).

With TAATATAA, the binding signal with HOXD13 [1] was 10.8 upbm affinity estimate (log intensity, higher = more binding, comparable within an allelic series); in the assay with HOXD13 [3] it was 11.6 upbm affinity estimate (log intensity, higher = more binding, comparable within an allelic series); in the assay with HOXC9, 11 upbm affinity estimate (log intensity, higher = more binding, comparable within an allelic series).

In the case of CTAAGTTA, the binding signal with NKX2-6 is 11.2 upbm affinity estimate (log intensity, higher = more binding, comparable within an allelic series).

With CGACACCG, in the assay with SIX6, the binding signal was 10.2 upbm affinity estimate (log intensity, higher = more binding, comparable within an allelic series).

In the case of ACTTGTTC, the binding signal in the assay with NKX2-6 was 11.7 upbm affinity estimate (log intensity, higher = more binding, comparable within an allelic series).

AGTGCTAA: the binding signal with NKX2-6 was 12 upbm affinity estimate (log intensity, higher = more binding, comparable within an allelic series).

Regarding GGGTGTAA, in the assay with SIX6, the binding signal is 10.4 upbm affinity estimate (log intensity, higher = more binding, comparable within an allelic series).

In the case of ATTTTATA, the binding signal was 10.9 upbm affinity estimate (log intensity, higher = more binding, comparable within an allelic series) with HOXD13 [1]; 11.8 upbm affinity estimate (log intensity, higher = more binding, comparable within an allelic series) with HOXD13 [2]; 11.9 upbm affinity estimate (log intensity, higher = more binding, comparable within an allelic series) with HOXD13 [3]; 11.1 upbm affinity estimate (log intensity, higher = more binding, comparable within an allelic series) with HOXC9.

In the case of AGGGGGGA, the binding signal in the assay with HOXD13 [1] is 9.23 upbm affinity estimate (log intensity, higher = more binding, comparable within an allelic series); with HOXD13 [2], 9.47 upbm affinity estimate (log intensity, higher = more binding, comparable within an allelic series); in the assay with HOXD13 [3] it was 9.55 upbm affinity estimate (log intensity, higher = more binding, comparable within an allelic series).

As for GTACTAGA, in the assay with NKX2-6, the binding signal is 12.1 upbm affinity estimate (log intensity, higher = more binding, comparable within an allelic series).

For the sequence CGGGTGTC, the binding signal with SIX6 is 10.4 upbm affinity estimate (log intensity, higher = more binding, comparable within an allelic series).

With GTGTCATA, in the assay with SIX6, the binding signal was 10.8 upbm affinity estimate (log intensity, higher = more binding, comparable within an allelic series).
